Each structure is given as a SMILES string. Results filed as inconclusive are left out. Entries that show only a call come without a potency. Active and inactive are the calls of the source. Calls follow the shape of the full dose curve; tested in HEK293 reporter line.

The values that follow come from PubChem BioAssay (NCATS).
Potency is read from the fitted curve at half-maximal effect.

This assay can be described thus: qHTS for Inhibitors of the Functional Ribonucleoprotein Complex (vRNP) of Lassa (LASV) Arenavirus: LASV Primary Screen - GLuc reporter signal (AID 1347082). Also: nearly all actives have a fitted effect of over 60% in size. To be noted: LASV minigenome vRNP, Gaussia luciferase reporter; series mostly up to 57.5 µM. (In qHTS, concentration-response curves come from the screen itself.)
On to `CS(=O)c1ccc(-c2nc(-c3ccc(F)cc3)c(-c3ccncc3)[nH]2)cc1` (configuration not stated), for which the Potency entry is “inactive”.

Consider `Cn1cc[nH]c1=S`, for which the Potency result was “inactive”.

Take `CCCCCOC(=O)Nc1nc(=O)n([C@@H]2O[C@H](C)[C@@H](O)[C@H]2O)cc1F`: the Potency result is “inactive”.

In the case of `NC(=O)OCC(COC(N)=O)c1ccccc1`, the Potency entry is “inactive”.

For the compound `CO[C@@H](C(=O)N1Cc2[nH]nc(NC(=O)c3ccc(N4CCN(C)CC4)cc3)c2C1)c1ccccc1`, the Potency entry was “inactive”.

Consider `COc1cc(C(=O)NCc2ccc(OCCN(C)C)cc2)cc(OC)c1OC`, for which the Potency result was “inactive”.

Consider `N[C@@H]1CONC1=O`, for which the Potency entry is “inactive”.

As to `CC(=O)N[C@@H](CS)C(=O)O`, the Potency result was “inactive”.

As to `Nc1nc2c(ncn2COCCO)c(=O)[nH]1`, the Potency entry is “inactive”.

Take `CCOC(=O)C1=C(C)NC(C)=C(C(=O)OC)C1c1cccc(Cl)c1Cl` (configuration not stated): the Potency entry was “inactive”.

Consider `O=NN(CCCl)C(=O)NC1CCCCC1`, for which the Potency result is “inactive”.

`CC[C@@]1(O)C(=O)OCc2c1cc1n(c2=O)Cc2cc3c(CN(C)C)c(O)ccc3nc2-1`: the Potency was 8.63 µM (active).

For the compound `Cc1nccn1CC1CCc2c(c3ccccc3n2C)C1=O` (configuration not stated), the Potency result is “inactive”.

Consider `CCCCNc1ccc(C(=O)OCCOCCOCCOCCOCCOCCOCCOCCOCCOC)cc1`, for which the Potency result is “inactive”.

As for `Cc1onc(-c2c(Cl)cccc2Cl)c1C(=O)N[C@@H]1C(=O)N2[C@@H]1SC(C)(C)[C@@H]2C(=O)O`, the Potency result is “inactive”.

Turning to `CC[C@]1(O)C[C@H]2CN(CCc3c([nH]c4ccccc34)[C@@](C(=O)OC)(c3cc4c(cc3OC)N(C=O)[C@H]3[C@@](O)(C(=O)OC)[C@H](OC(C)=O)[C@]5(CC)C=CCN6CC[C@]43[C@@H]65)C2)C1`, the Potency entry was “inactive”.

As to `CC(C)(C)NC(=O)[C@H]1CC[C@H]2[C@@H]3CC[C@H]4NC(=O)C=C[C@]4(C)[C@H]3CC[C@]12C`, the Potency entry is “inactive”.

`CCCCc1ncc(/C=C(\Cc2cccs2)C(=O)O)n1Cc1ccc(C(=O)O)cc1`: the Potency result is “inactive”.

In the case of `CCCC(=O)Nc1ccc(OCC(O)CNC(C)C)c(C(C)=O)c1` (configuration not stated), the Potency result was “inactive”.

Take `CNS(=O)(=O)Cc1ccc2[nH]cc(CCN(C)C)c2c1`: the Potency result is “inactive”.

Regarding `OCCN(CCO)c1nc(N2CCCCC2)c2nc(N(CCO)CCO)nc(N3CCCCC3)c2n1`, the Potency result is “inactive”.

For `NC1[C@H]2CN(c3nc4c(cc3F)c(=O)c(C(=O)O)cn4-c3ccc(F)cc3F)C[C@@H]12` (some centres not stated), the Potency entry was “inactive”.

On to `NS(=O)(=O)c1cc2c(cc1C(F)(F)F)NCNS2(=O)=O`, for which the Potency result was “inactive”.

Turning to `Cc1ccc2c(n1)Oc1ccc(C(C)C(=O)OCC(=O)N(C)C)cc1C2` (configuration not stated), the Potency entry is “inactive”.

As for `C[C@@H](O)[C@H]1C(=O)N2C(C(=O)O)=C(S[C@@H]3CN[C@H](C(=O)N(C)C)C3)[C@H](C)[C@H]12`, the Potency entry was “inactive”.

For the compound `CN(C)[C@@H]1C(=O)C(C(N)=O)=C(O)[C@@]2(O)C(=O)C3=C(O)c4c(O)ccc(Cl)c4[C@@H](O)[C@H]3C[C@@H]12`, the Potency result was “inactive”.

Regarding `O=NN(CCCl)C(=O)NCCCl`, the Potency entry was “inactive”.

In the case of `CC(C)C1CCC(C(=O)N[C@H](Cc2ccccc2)C(=O)O)CC1` (some centres not stated), the Potency result is “inactive”.

`CCc1nc(N)nc(N)c1-c1ccc(Cl)cc1`: the Potency entry is “inactive”.

With `CC1=C(C(=O)O)N2C(=O)[C@@H](NC(=O)[C@H](N)c3ccc(O)cc3)[C@H]2SC1`, the Potency entry was “inactive”.

As to `CCOc1ccc2ccccc2c1C(=O)N[C@@H]1C(=O)N2[C@@H]1SC(C)(C)[C@@H]2C(=O)O`, the Potency entry is “inactive”.

For the compound `CCCN(CCC)S(=O)(=O)c1ccc(C(=O)O)cc1`, the Potency entry was “inactive”.

Consider `C#C[C@]1(O)CC[C@H]2[C@@H]3CCC4=Cc5oncc5C[C@]4(C)[C@H]3CC[C@@]21C`, for which the Potency result was “inactive”.

Consider `C=C(c1ccc(C(=O)O)cc1)c1cc2c(cc1C)C(C)(C)CCC2(C)C`, for which the Potency entry is “inactive”.

Turning to `CO/N=C(\C(=O)N[C@@H]1C(=O)N2C(C(=O)O)=C(CSc3nc(=O)c(O)nn3C)CS[C@H]12)c1csc(N)n1`, the Potency result is “inactive”.

`Cn1cnc([N+](=O)[O-])c1Sc1ncnc2nc[nH]c12`: the Potency result is “inactive”.

Consider `OCCN1C[C@H](O)[C@@H](O)[C@H](O)[C@H]1CO`, for which the Potency result was “inactive”.
